This is an account of results in PubChem BioAssay AID2058 (Sanford-Burnham Center for Chemical Genomics, 2009).

In all, about 290,000 compounds went through this assay and about 150 (0.052%) were called active. Many of the other results were omitted from the sample, so actives are more common in it than they were. Entries with a potency or affinity are not part of this list. A number with no mark means an inactive call.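 The calls were made as follows: active = inhibition of at least 50% with at least 30 cells and total cytoplasm GFP at most 10,000,000; inconclusive = under 30 cells or total GFP of 10,000,000 plus; inactive = the rest.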

Sequence of G-protein coupled receptor 35 (Homo sapiens) (Q9HC97 whole entry, looked up): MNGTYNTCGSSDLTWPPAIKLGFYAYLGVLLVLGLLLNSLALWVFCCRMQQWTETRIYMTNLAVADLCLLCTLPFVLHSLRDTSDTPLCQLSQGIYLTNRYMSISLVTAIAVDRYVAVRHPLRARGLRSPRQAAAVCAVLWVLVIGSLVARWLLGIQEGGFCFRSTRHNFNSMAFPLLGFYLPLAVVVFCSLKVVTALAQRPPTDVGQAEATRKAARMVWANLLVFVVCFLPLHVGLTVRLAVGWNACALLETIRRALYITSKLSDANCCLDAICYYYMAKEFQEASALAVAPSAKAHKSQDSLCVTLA

The assay has as its target G-protein coupled receptor 35 (Homo sapiens) (UniProt Q9HC97). The experiment in a line: GPR35 antagonists blocking zaprinast-driven arrestin recruitment, primary screen, imaging, U2OS, beta-arrestin-GFP, zaprinast agonist (AID 2058). Conditions: U2OS GPR35 beta-arrestin-GFP translocation imaging, zaprinast antagonism; at 10 µM; active compounds read high.
Regarding `CCC(=O)Nc1ccc(C(=O)NNC(=O)c2ccc(C)cc2)cc1`, the inhibition (in general, the drop in the measured response relative to a control, in per cent) was 9.3%.
As for `CCOC(=O)c1cnn(CCOC(=O)C2CC2)c1NC(=O)C1CC1`, the figure is -5.8%; as for `O=C1CN(C(=O)N[C@@H](Cc2ccccc2)C(=O)N[C@@H](Cc2ccccc2)C(=O)O)c2ccccc2N1`, 6.4%.
As for `Cc1[nH][nH]c(=O)c1N=Nc1ccc(Cl)cc1`, the figure is -3.2%.
In the case of `CCCC1C2CN(C(C)=O)CC=C2C(C#N)=C(N)C1(C#N)C#N` (stereo not drawn) it was 8.7%.
As for `O=C(CCN1C(=O)/C(=C/c2ccc3c(c2)OCO3)SC1=S)Nc1ccc(C(=O)O)cc1`, the inhibition is 0.4%.
In the case of `COc1cccc(/C=C(\C#N)c2nc3ccc(C)cc3[nH]2)c1OCC(=O)O` it was -10.4%.
In the case of `COc1cc([N+](=O)[O-])cc(/C=C2/SC(=S)N(Cc3ccccc3)C2=O)c1O` it was 2.7%; in that of `CCOc1cc(/C=C(\C#N)c2nc3ccccc3[nH]2)ccc1OC(C)C(=O)O` (stereo not drawn), 9.3%; in that of `O=[N+]([O-])c1c(Nc2ccc(O)cc2)cc(Cl)c2nonc12`, 72.1% (active).
In the case of `COc1ccc(-c2cc3c(=O)n(CC(=O)NC4CCN(Cc5ccccc5)CC4)ncn3n2)cc1` it was 19.6%.
`N=C1/C(=C\c2ccc(-c3cc(Cl)cc(Cl)c3)o2)C(=O)N=C2SC=C(c3ccccc3)N12`: the inhibition is -4.5%.
In the case of `COc1cc(/C=N/O)cc(Cl)c1OC` it was 1.8%; in that of `COc1cccc(NC(=O)NNC(=O)CCc2ccc(O)c(O)c2)c1`, 11.4%.
Consider `CC(C)(C=O)C1=CC(=O)c2ccccc2C1=O`, for which the inhibition is 78.8% (active).
As for `N#CC1=C(N)C(C#N)(C#N)C(c2cccnc2)C2CN(C(=O)OCc3ccccc3)CC=C12` (stereo not drawn), the figure is 8.1%; as for `COC(=O)CN1C(=O)[C@H]2[C@@H](c3ccc(C)o3)N3C(=O)CN(CC4CC4)C(=O)[C@@]3(Cc3ccccc3)[C@H]2C1=O`, 5.1%.
As for `CCOc1ccc(/C=C2\SC(=S)NC2=O)cc1OC`, the figure is -8%; as for `Cc1cccc(Cc2cnc(N3C(=N)SC(C)C3=O)s2)c1` (stereo not drawn), -5.2%; as for `COc1ccc(N2CCN(C(=O)C(=O)c3cn(CC(=O)N4CCCCCC4)c4ccccc34)CC2)cc1`, 2.6%.
In the case of `CCn1c(O)c(/C=C/C=C/C=Nc2ccccc2)sc1=S` it was -0.5%; in that of `O=C1c2ccc([N+](=O)[O-])cc2NC(c2ccco2)N1/N=C/c1ccco1` (stereo not drawn), -4.6%.
On to `O=C(Nc1ccc(C2=NCCN2)cc1)c1ccc(Cl)c(C(=O)Nc2ccc(C3=NCCN3)cc2)c1`, for which the inhibition was 13.7%.
As for `COc1cc(-c2nc(Cc3c(F)cccc3Cl)no2)cc(OC)c1OC`, the figure is 7.3%; as for `CCOC(=O)C1CCN(C(=O)CSc2ccccc2)CC1`, -1.8%.
As for `O=C(/C=C/c1ccc2ccccc2n1)c1cc(Cl)ccc1O`, the figure is 7.6%; as for `COc1cccc(C2N=C(c3ccccc3C)NO2)c1OC` (stereo not drawn), 13.2%.
As for `COC(=O)c1sc(N2C(=O)C(O)=C(C(=O)c3ccc(C)o3)C2c2ccc(F)cc2)nc1C` (stereo not drawn), the figure is 100% (active); as for `COc1ccc(C)cc1Nc1n[n+](-c2ccccc2)c(-c2ccc(C(=O)O)cc2)s1`, 7.9%; as for `CCN1C(=O)/C(=C/C=C2/Sc3ccccc3N2CCO)SC1=S`, -15.5%.
For the compound `COc1ccc(N2CCN(C3CC(=O)N(Cc4ccccc4)C3=O)CC2)cc1` (stereo not drawn), the inhibition was 6.4%.
Turning to `CCCN1CC=C2C(C#N)=C(N)C(C#N)(C#N)C(c3cccc(OC)c3OC)C2C1` (stereo not drawn), the inhibition is 101% (active).
As to `CCCCOc1ccc(C2C3CN(C(=O)OCC)CC=C3C(C#N)=C(N)C2(C#N)C#N)cc1OC` (stereo not drawn), the inhibition is -1.9%.
As for `COc1ccc(S(=O)(=O)N2CCOC2CNC(=O)C(=O)NCCc2c[nH]c3ccccc23)cc1` (stereo not drawn), the figure is 4.5%; as for `COc1ccc(C2CC(c3ccc(F)cc3)=NN2c2ccccc2)cc1OC` (stereo not drawn), -7.1%.
Regarding `CC(=O)n1cc(N(C(=O)CCl)c2ccc([N+](=O)[O-])cc2)c2ccccc21`, the inhibition is -2.4%.
For `O=C(Nc1cc([N+](=O)[O-])ccc1N1CCCC1)c1ccco1`, the inhibition was -5%.
As to `COc1ccc(N=C2S/C(=C\c3ccc(OCC(=O)O)cc3)C(=O)N2CCc2c[nH]c3ccccc23)cc1`, the inhibition is -10.9%.
As for `CCC(=O)Nc1nnc(SCC(=O)NCCc2ccc(OC)c(OC)c2)s1`, the figure is -2.7%; as for `N#CC1=C(N)C(C#N)(C#N)C(c2ccncc2)C2CN(C(=O)OCc3ccccc3)CC=C12` (stereo not drawn), -3%.
As for `CCOC(=O)CC1C(=O)NCCN1c1nc2ccc(C)cn2c(=O)c1/C=C1\SC(=S)N(C(C)CC)C1=O` (stereo not drawn), the figure is 43.7%; as for `CC(C)COc1ccc(-c2nnc(-c3ccncc3)o2)cc1`, 2.8%; as for `COc1ccc(C2Nc3cc(OC)ccc3-n3cccc32)cc1` (stereo not drawn), 7%.
`Cc1nc2c(C(=O)NCc3ccc4c(c3)OCO4)cnn2c(C)c1Cc1ccc(F)cc1Cl`: the inhibition is -16.4%.
`CC1=CC(=C(C#N)c2nc3ccccc3s2)C=C(C)N1CC1CCCO1` (stereo not drawn): the inhibition was 3.3%.
In the case of `CC(=O)c1cccc(OCc2cc(C(=O)N3C[C@@H](C)O[C@@H](C)C3)no2)c1` it was 4.5%.
As for `O=S(=O)(Nc1ccc(O)c(NS(=O)(=O)c2ccccc2)c1)c1ccccc1`, the inhibition is -5.8%.
As to `N#CC(C#N)=C1C=C2C=C(N3CCCCC3)CCC2CC1` (stereo not drawn), the inhibition was 11.2%.
`Cc1cc(-c2nn(-c3ccccc3F)cc2CN2CCC(O)CC2)c(C)s1`: the inhibition was -0.9%.
In the case of `Cc1nc(N2CCCCC2)c2c(C)c(C(=O)Nc3cccc(C(F)(F)F)c3)sc2n1` it was 14.1%; in that of `Cc1cc(/C=C(\C#N)c2nc3ccccc3[nH]2)c(C)n1C`, -1.1%.
As for `O=C1CCCN2N=C(SCC(=O)Nc3ccccc3C(F)(F)F)SC2=N1`, the figure is 1.9%; as for `CC(C)(C)OC(=O)N1CCN(c2ccc(CNC(=O)c3ccc(Cl)cc3)cc2)CC1`, 4%; as for `O=C(CCC1N=C2c3ccccc3N=C(SCC(=O)NCC3CCCO3)N2C1=O)NCc1ccc(F)cc1` (stereo not drawn), -0.5%.
In the case of `CC(C)C1=NN2C(=N)CC(=O)N=C2S1`, the inhibition was -12.3%.
In the case of `Cc1ccccc1C(=O)N1CCCN(C(=O)c2ccccc2C)CC1` it was -12.2%; in that of `CC(=O)Nc1ccc(S(=O)(=O)NCC2CCC(C(=O)NC(C)c3ccccc3)CC2)cc1` (stereo not drawn), -1.8%; in that of `O=C(O)c1ccc(COc2ccccc2[N+](=O)[O-])o1`, 9.8%.
As for `COc1cc([C@@H]2[C@H]3CN(C)CC=C3C(C#N)=C(N)C2(C#N)C#N)cc2c1OCO2`, the figure is 48.3%.
In the case of `C(/C=C/C=C/Nc1ccccc1)=Nc1ccccc1` it was 90.5% (active); in that of `CNC(=O)/C=C1\NC(C)(C)Cc2c1ccc1ccccc21`, 7.2%.
Regarding `CCCC(=O)N1CCN(c2nc3c(OC)ccc(Cl)c3s2)CC1`, the inhibition was 12.2%.
As for `O=C(NCC1CC1)Nc1ccccc1`, the figure is -5%; as for `Cc1nc(N2CCC(C)CC2)c2c(C)c(C(=O)Nc3ccc(C(F)(F)F)cc3)sc2n1`, 25.3%.
As for `CC(C)NC(=O)/C(C#N)=C\c1ccc(N(C)C)o1`, the inhibition was 50% (active).
Consider `COc1ccc(S(=O)(=O)N2CCN(c3ccccn3)CC2)cc1OC`, for which the inhibition is 2.6%.
As for `COc1cccc(Cn2cccc(NC(=O)NCc3ccccc3)c2=O)c1`, the inhibition was -1%.
On to `COC(=O)c1ccc(CSc2nc(C)nc3c2c(=O)n(C)c(=O)n3C)o1`, for which the inhibition was -16.8%.
For the compound `Cc1ccc(OCC(=O)N2CCN(C(=O)c3ccncc3)CC2)cc1`, the inhibition is -6.5%.
As for `Nc1ccc(S(=O)(=O)NC(Cc2ccccc2)C(=O)O)cc1` (stereo not drawn), the figure is -10.2%; as for `COCCNC(=O)CSc1nc2ccc(N3CCOCC3)cc2c(=O)n1CCc1ccccc1`, -7.7%.
Turning to `COc1cc(/C=N/NC(=O)CC2(C)OCCCO2)ccc1OCc1ccc(Cl)cc1Cl`, the inhibition is 10.6%.
In the case of `COc1ccc(/C=C2\CC/C(=C\c3ccc(OC)c(OC)c3)C2=O)cc1OC`, the inhibition is -1.3%.
In the case of `CCCCOC(=O)c1ccc(NC(=O)c2ccccc2OC)cc1` it was 12.9%; in that of `Nc1nc2ccc([N+](=O)[O-])cc2[nH]1`, 20.4%.
Regarding `C=CCCCCCCCCc1nc(=S)[nH][nH]1`, the inhibition was -18.8%.
In the case of `O=C(CCN1C(=O)/C(=C/c2ccc3c(c2)OCO3)SC1=S)Nc1ccccc1` it was 15.7%; in that of `Cc1cccc(NC(=O)C2CCN(S(=O)(=O)c3cccc4nonc34)CC2)c1`, -1.2%.
Regarding `COc1ccc2nc(N=NC3=C(O)CC(C)(C)CC3=O)sc2c1`, the inhibition was 0.7%.
Consider `CN1C=CC2=C(C#N)C(N)C(C#N)(C#N)[C@H](c3ccccc3)[C@H]2C1` (stereo partly drawn), for which the inhibition was 38.1%.
In the case of `CCCCc1nc(SCC(=O)Nc2cccc(Cl)c2)n[nH]1` it was -17%; in that of `CC[n+]1ccc(/C=C/c2ccc(N(C)C)cc2)c2ccccc21`, 103% (active).
As to `O=C(CN1C(=O)S/C(=C\C=C\c2ccccc2)C1=O)Nc1ccc(C(=O)O)cc1`, the inhibition is -0.2%.
In the case of `O=C(CCc1nnc2n(Cc3ccc(F)cc3)c(=O)c3ccccc3n12)NCCCN1CCOCC1` it was -5.8%; in that of `COc1ccc(/C=N/n2cnc3c([nH]c4ccc(C)cc43)c2=O)cc1CN1CCCC1`, 1.2%; in that of `COC(=O)c1cc(-c2ccc(Cl)cc2)n[nH]1`, 10.8%.
As for `O=C(NCc1nnc(SCc2ccc(C(F)(F)F)cc2)n1-c1ccccc1)C12CC3CC(CC(C3)C1)C2`, the figure is 89.4% (active).
Regarding `CCOc1ccc(CN2CCN(Cc3cccc4nonc34)CC2CCO)cc1` (stereo not drawn), the inhibition was 97.5% (active).
In the case of `Cc1cccc(Oc2ncnc3onc(C)c23)c1` it was -0.9%; in that of `Cc1noc(C)c1C(=O)OCC(=O)c1c(N)n(CC(C)C)c(=O)n(C)c1=O`, -3.5%; in that of `COc1ccc(/C=C2\SC(=S)N(CCCC(=O)Nc3ccc(C(=O)O)cc3)C2=O)cc1OC`, 30%.
For `N#Cc1c(C(F)(F)F)cc(=O)[nH]c1SCC(=O)O`, the inhibition is -12%.
For `Cc1cc(C)cc(N=Cc2[nH]c3ccc(Br)c(Cl)c3c2O)c1`, the inhibition was 41%.
